This test has as its system Vero E6 infected with SARS-CoV-2. Nature of the test: inhibition of SARS-CoV-2 cytopathic effect; higher = more antiviral protection, active = above 15. The conditions noted are these: 48 h. In general terms: Protection from cytopathic effect is a common read-out in antiviral testing.

Values without a mark were called inactive.

Here are results for 18 compounds from the supplement of paper PMC13380429.

Take `O=C(O)CCCCN(CCc1ccccc1OCc1ccc(CCc2ccccc2)cc1)Cc1ccc(C(=O)O)cc1` [cinaciguat]: the “inhibition of SARS-CoV-2 cytopathic effect” value (“inhibition” for short) reads like this: (1 nM) 1.27%; (8.33 nM) 2.69%; (100 nM) 2.55%; (833.33 nM) 2.26%; (10000 nM) -3.15%.
Turning to `C[C@H]1CCC/C=C/[C@@H]2C[C@H](O)C[C@H]2[C@H](O)/C=C/C(=O)O1` [brefeldin-A], the “inhibition” value is 0.16% (1 nM); 2.51% (8.33 nM); 47.2% (active) (100 nM); -3.55% (833.33 nM); -4.89% (10000 nM).
For `CC[C@H](c1ccc(O)cc1)[C@@H](CC)c1ccc(O)cc1` [hexestrol] the same measures were -3.59%, -0.58%, -0.76%, -3.14% and 2.9%.
For `O=C(c1ccc(-c2ccc(Cl)cc2)o1)N(Cc1ccccn1)c1ccc(N2CCNCC2)cc1` the same measures were -2.64%, 1.12%, -0.23%, -1.66% and 43.8% (active).
In the case of `O=C(Cn1c(=O)sc2ccc(Cl)cc21)N1CCN(CCO)CC1` [tiaramide], the “inhibition” value was -2.08% (1 nM); -1.84% (8.33 nM); -3.6% (100 nM); -1.93% (833.33 nM); 2.14% (10000 nM).
As for `CCn1c(O)nnc1-c1ccc(Cl)cc1` [5-(4chlorophenyl)-4-ethyl-2,4-dihydro-3H-1,2,4-triazol-3-one], the “inhibition” value was -1.14% (1 nM); -2.31% (8.33 nM); -1.83% (100 nM); 0.79% (833.33 nM); 0.03% (10000 nM).
Take `Nc1ccn([C@@H]2O[C@@](CO)(CCl)[C@@H](O)[C@H]2F)c(=O)n1`: the “inhibition” value was 3.35% (1 nM); 2.02% (8.33 nM); -3.04% (100 nM); -0.34% (833.33 nM); 2.59% (10000 nM).
Regarding `c1ccc2c(c1)OC[C@H](CNCCCOc1ccc3c(c1)OCO3)O2` [osemozotan], the “inhibition” value (1 nM) was 2.23%; the “inhibition” value (8.33 nM) is 1.12%; the “inhibition” value (100 nM) is 3.35%; the “inhibition” value (833.33 nM) is 1.42%; the “inhibition” value (10000 nM) is 0.79%.
Regarding `CC(=O)Nc1ccc(NC(=S)NC(=O)c2ccc(C(C)(C)C)cc2)cc1` [tenovin-1], the “inhibition” value (1 nM) was -0.23%; the “inhibition” value (8.33 nM) was 0.85%; the “inhibition” value (100 nM) was 1.6%; the “inhibition” value (833.33 nM) is -7.1%; the “inhibition” value (10000 nM) was -8.92%.
On to `CC(C)(C(=O)NCC(F)(F)C(F)(F)F)C(=O)N[C@@H]1C(=O)Nc2ccccc2-c2ccccc21`, for which the “inhibition” value was -4.06% (1 nM); -4.36% (8.33 nM); -4.95% (100 nM); -5.35% (833.33 nM); -3.87% (10000 nM).
Turning to `Oc1ccc(Nc2nc(-c3ccc(Cl)cc3)cs2)cc1`, the “inhibition” value (1 nM) was 0.33%; the “inhibition” value (8.33 nM) is 0.67%; the “inhibition” value (100 nM) was 2.65%; the “inhibition” value (833.33 nM) was 1.03%; the “inhibition” value (10000 nM) was 3.81%.
For the compound `Fc1ccc2c(CCNCc3cccc(OCC(F)(F)C(F)F)c3)c[nH]c2c1` [idalopirdine], the “inhibition” value is 2.26% (1 nM); 0.96% (8.33 nM); 0.82% (100 nM); -0.82% (833.33 nM); -3.37% (10000 nM).
Take `C[C@H](NC(=O)C(C)(C)Oc1ccc(C(F)(F)F)cn1)[C@@H](Cc1ccc(Cl)cc1)c1cccc(C#N)c1` [taranabant]: the “inhibition” value by setting is: (1 nM) -0.8%; (8.33 nM) 0.33%; (100 nM) -2.11%; (833.33 nM) 1.39%; (10000 nM) -5.97%.
As to `COc1ccc(N(C)c2nc(C)nc3ccccc23)cc1` [verubulin], the “inhibition” value (1 nM) was 0.84%; the “inhibition” value (8.33 nM) was 2.34%; the “inhibition” value (100 nM) is -2.32%; the “inhibition” value (833.33 nM) is 2.89%; the “inhibition” value (10000 nM) is 2.5%.
The matching figures for `O=C(O)c1cc2occc2[nH]1`: -2.55%, -2.94%, -2.08%, -2.97% and -2.87%.
`FC(F)(F)C(F)(F)C(F)(F)C(F)(F)C(F)(F)C(F)(F)C(F)(F)C(F)(F)Br` [perflubron]: the “inhibition” value runs as follows: (1 nM) -0.32%; (8.33 nM) 1.61%; (100 nM) 1.51%; (833.33 nM) -1.6%; (10000 nM) 0.45%.
As for `CCCc1nc(C)c2c(=O)nc(-c3cc(S(=O)(=O)N4CCN(CC)CC4)ccc3OCC)[nH]n12` [vardenafil], the “inhibition” value is -1.45% (1 nM); -1.02% (8.33 nM); 0.46% (100 nM); -0.81% (833.33 nM); 1.4% (10000 nM).
Turning to `Cc1ccc(NC(=O)c2ccc(CN3CCN(C)CC3)cc2)cc1Nc1nc(-c2cccnc2)cs1` [masitinib], the “inhibition” value is, setting by setting: (1 nM) 1.41%; (8.33 nM) 0.48%; (100 nM) 1.05%; (833.33 nM) 1.93%; (10000 nM) 44.8% (active).
